Test results published in the supplement of paper PMC11001985.

Each target was assayed with C#CCNC(=O)CCSSCCC(=O)NCCc1ccc(C=O)c(C=O)c1 (assay: lysine labeling ratio R10:1 (500 µM / 50 µM probe), SILAC-ABPP in living cells; higher = lower intrinsic lysine reactivity toward the probe, active = 2 or less). Conditions: HeLa; probe concentrations 500 vs 50 µM.
Outline: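 With forward and reverse label swaps, light and heavy SILAC HeLa cells, alive and in PBS at room temperature, were exposed to either 500 µM or 50 µM of an alkyne-tagged lysine probe bearing a disulfide link. After mixing, lysates were clicked to biotin-azide, cut with trypsin, pulled down on neutravidin, freed with DTT, alkylated and analysed on a TIMS-TOF Pro by LC-MS/MS. The per-lysine value R is the median over forward and reverse replicates of the filtered median high-probe/low-probe MS1 peptide ratio. It is capped at 20.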

UniProt P23229, sequence (P23229 whole entry): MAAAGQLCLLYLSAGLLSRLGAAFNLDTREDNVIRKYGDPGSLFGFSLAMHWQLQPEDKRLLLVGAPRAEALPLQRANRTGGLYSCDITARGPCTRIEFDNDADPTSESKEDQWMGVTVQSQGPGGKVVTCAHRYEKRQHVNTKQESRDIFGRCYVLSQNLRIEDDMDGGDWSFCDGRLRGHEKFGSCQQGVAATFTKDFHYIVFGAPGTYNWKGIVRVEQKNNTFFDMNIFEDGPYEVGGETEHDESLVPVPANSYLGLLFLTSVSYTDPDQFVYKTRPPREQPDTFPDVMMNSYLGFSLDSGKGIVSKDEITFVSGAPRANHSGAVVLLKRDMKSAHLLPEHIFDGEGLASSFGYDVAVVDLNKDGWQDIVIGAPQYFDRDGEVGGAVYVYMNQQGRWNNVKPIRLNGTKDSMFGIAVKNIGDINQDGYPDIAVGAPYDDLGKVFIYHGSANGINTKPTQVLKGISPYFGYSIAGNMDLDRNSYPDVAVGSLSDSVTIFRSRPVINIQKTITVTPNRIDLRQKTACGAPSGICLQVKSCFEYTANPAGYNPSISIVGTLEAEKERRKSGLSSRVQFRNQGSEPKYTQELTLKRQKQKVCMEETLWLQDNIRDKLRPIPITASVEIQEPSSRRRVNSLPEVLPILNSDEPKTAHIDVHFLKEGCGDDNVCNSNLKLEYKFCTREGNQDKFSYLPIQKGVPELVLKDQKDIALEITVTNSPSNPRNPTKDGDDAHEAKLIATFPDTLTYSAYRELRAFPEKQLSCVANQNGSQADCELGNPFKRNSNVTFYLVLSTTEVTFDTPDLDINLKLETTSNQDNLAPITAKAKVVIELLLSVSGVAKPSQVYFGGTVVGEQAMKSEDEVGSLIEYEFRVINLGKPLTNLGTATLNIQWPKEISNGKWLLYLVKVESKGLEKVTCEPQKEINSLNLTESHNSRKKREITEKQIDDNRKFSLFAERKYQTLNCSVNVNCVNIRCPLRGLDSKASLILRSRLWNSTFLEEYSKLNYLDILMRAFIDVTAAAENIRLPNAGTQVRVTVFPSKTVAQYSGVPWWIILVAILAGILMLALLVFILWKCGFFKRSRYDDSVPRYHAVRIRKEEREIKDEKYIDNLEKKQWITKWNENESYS
UniProt P16949, sequence (P16949 whole entry): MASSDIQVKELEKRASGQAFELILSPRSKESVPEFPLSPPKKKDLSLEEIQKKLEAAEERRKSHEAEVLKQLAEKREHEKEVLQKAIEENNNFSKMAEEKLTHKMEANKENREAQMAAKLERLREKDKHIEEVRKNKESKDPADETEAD
UniProt P14866, sequence (P14866 whole entry): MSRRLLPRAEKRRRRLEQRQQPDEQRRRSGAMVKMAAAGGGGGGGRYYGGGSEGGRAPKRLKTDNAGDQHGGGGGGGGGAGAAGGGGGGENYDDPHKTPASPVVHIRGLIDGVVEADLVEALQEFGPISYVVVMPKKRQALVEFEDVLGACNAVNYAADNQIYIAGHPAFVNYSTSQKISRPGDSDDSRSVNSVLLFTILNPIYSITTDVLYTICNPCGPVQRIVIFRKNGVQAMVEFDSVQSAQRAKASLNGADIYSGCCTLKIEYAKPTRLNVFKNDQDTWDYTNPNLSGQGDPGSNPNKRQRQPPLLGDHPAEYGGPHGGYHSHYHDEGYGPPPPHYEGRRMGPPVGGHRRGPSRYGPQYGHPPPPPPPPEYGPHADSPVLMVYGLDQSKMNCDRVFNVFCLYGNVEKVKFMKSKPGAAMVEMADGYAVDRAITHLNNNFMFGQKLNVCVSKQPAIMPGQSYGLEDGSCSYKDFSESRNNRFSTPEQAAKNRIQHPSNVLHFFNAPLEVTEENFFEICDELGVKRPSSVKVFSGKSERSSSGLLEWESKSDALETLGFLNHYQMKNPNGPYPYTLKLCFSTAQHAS
UniProt Q8WWI1, sequence (Q8WWI1 whole entry): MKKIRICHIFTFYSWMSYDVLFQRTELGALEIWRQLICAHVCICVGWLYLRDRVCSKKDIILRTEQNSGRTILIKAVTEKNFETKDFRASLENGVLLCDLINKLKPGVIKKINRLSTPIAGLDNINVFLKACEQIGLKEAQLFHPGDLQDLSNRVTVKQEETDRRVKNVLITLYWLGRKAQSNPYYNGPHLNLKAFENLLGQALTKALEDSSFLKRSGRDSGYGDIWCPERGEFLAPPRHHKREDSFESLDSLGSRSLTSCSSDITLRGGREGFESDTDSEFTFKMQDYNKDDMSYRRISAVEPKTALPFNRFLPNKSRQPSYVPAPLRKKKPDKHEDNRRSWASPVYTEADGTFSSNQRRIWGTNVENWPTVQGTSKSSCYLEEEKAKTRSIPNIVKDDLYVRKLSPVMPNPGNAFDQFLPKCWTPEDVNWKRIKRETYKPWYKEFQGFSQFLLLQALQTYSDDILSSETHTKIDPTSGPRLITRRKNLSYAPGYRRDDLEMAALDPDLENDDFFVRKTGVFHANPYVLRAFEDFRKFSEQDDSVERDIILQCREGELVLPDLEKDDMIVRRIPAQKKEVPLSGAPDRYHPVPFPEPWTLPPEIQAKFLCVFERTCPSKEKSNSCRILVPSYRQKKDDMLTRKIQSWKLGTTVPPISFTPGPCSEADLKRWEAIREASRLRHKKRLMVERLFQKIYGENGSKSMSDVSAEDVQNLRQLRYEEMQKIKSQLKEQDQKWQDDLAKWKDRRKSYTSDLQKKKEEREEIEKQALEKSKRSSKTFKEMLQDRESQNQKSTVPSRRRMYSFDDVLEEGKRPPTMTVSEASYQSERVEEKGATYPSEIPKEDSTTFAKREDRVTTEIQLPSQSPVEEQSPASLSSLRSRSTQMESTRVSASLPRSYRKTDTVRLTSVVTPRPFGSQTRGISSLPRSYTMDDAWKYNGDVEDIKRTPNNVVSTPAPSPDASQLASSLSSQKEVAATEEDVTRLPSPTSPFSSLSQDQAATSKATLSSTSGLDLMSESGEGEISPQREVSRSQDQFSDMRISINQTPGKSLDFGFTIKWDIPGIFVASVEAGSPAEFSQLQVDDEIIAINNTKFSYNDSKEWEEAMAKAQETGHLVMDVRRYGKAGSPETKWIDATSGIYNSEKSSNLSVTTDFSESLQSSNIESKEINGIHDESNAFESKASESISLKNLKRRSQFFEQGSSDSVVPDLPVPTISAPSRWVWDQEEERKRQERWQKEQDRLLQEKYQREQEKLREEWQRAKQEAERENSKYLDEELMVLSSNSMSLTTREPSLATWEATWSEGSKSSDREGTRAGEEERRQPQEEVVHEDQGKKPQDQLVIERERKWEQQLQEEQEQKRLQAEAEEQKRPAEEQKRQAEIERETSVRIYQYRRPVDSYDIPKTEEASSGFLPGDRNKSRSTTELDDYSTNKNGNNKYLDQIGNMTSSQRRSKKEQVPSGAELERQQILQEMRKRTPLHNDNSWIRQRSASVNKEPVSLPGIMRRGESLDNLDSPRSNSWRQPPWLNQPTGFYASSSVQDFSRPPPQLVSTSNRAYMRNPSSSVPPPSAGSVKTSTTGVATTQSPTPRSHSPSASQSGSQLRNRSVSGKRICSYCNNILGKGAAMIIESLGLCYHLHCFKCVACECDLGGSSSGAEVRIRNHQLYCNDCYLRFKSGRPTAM
UniProt Q13492, sequence (Q13492 whole entry): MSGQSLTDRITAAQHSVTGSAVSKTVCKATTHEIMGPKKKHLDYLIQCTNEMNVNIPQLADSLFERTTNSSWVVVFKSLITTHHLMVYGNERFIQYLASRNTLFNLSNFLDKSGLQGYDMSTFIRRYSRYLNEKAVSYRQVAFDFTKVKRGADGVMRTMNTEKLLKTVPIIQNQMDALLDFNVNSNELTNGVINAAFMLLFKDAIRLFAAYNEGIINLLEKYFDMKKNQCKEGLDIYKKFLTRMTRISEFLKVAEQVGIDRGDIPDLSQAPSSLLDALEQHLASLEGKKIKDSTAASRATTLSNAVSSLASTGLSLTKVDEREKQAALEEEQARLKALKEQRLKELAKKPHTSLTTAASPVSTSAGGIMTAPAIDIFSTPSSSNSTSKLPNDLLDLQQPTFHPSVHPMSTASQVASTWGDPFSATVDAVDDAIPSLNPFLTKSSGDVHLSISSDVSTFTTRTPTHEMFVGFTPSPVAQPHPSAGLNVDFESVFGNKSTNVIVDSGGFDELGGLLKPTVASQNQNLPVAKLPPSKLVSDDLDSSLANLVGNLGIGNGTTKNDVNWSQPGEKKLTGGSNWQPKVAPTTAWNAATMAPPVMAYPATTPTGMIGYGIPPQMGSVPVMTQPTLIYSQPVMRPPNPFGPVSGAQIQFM
UniProt P11021, sequence (P11021 whole entry): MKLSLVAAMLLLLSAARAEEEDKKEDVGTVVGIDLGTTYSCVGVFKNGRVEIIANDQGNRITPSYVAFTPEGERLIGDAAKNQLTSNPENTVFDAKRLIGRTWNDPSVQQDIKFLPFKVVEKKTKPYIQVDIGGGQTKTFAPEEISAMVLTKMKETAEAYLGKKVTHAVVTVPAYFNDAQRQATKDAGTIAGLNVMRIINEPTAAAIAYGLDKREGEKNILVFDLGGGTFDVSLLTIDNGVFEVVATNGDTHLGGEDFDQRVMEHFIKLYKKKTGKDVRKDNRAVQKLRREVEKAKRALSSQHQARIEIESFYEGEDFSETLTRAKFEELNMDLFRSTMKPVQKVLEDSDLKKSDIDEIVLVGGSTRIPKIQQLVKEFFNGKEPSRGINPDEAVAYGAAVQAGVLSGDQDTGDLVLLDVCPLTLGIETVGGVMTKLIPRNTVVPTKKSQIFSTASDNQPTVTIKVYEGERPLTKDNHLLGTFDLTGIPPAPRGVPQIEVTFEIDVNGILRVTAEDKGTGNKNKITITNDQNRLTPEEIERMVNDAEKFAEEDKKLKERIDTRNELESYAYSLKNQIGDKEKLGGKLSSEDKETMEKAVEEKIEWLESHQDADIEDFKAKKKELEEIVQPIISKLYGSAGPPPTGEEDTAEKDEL
UniProt Q13442, sequence (Q13442 whole entry): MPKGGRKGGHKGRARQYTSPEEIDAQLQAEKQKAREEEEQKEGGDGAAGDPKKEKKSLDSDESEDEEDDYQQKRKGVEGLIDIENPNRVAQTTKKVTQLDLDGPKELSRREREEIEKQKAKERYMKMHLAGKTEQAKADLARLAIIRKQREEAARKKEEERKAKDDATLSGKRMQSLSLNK

Lysine labeling ratio R10:1, active:
ECH1 (lysine site: K231) (UniProt Q13011) 1.7
PICALM (lysine site: K324) (UniProt Q13492) 1.36
UniProt P05106 (lysine site: K98) 1.59
PDAP1 (lysine site: K181) (UniProt Q13442) 1.83

Lysine labeling ratio R10:1, inactive:
HSPA9 (lysine site: K143) (UniProt P38646) 2.54
UniProt P46781 (lysine site: K180) 2.7
HSPA5 (lysine site: K185) (UniProt P11021) 3.68
HNRNPL (lysine site: K269) (UniProt P14866) 2.23
LAMA5 (lysine site: K1854) (UniProt O15230) 3.02
ITGA6 (lysine site: K615) (UniProt P23229) 6.91
EZR (lysine site: K344) (UniProt P15311) 7.1
PSMB4 (lysine site: K201) (UniProt P28070) 3.87
LMAN1 (lysine site: K407) (UniProt P49257) 3.11
STMN1 (lysine site: K128) (UniProt P16949) 2.8
UniProt P05787 (lysine site: K198) 7.97
PROCR (lysine site: K192) (UniProt Q9UNN8) 2.15
IGSF3 (lysine site: K92) (UniProt O75054) 2.4
KRT18 (lysine site: K111) (UniProt P05783) 14.4
CCT8 (lysine site: K440) (UniProt P50990) 2.29
GALNT2 (lysine site: K103) (UniProt Q10471) 2.75
LMO7 (lysine site: K1496) (UniProt Q8WWI1) 2.11
FOLR1 (lysine site: K62) (UniProt P15328) 5.42
RPS5 (lysine site: K63) (UniProt P46782) 3.35
